Laboratory results reported in PubChem BioAssay.
Values without a mark were called inactive.

Assay: JC-1 mitochondrial signal, unstimulated adipocytes – cell-based, JC-1 fluorescence, 3T3-L1 adipocytes, 24 h, 100 nL compound, profiling panel (AID 1168); also: test concentration not given here
Settings: JC-1 mitochondrial fluorescence, higher = more signal, called active from +8 up or from −8 down

| Structure (SMILES) | z-score |
| --- | --- |
| CC(CCN1CCCCc2nc(C)c(C)cc21)=NOC[C@@H](C)[C@H](OCc1ccccc1)C(C)C | 0.155 |
| COC(=O)CC=C[C@@H](C)[C@@H](C=NO[C@@H]1O[C@H](COC(C)=O)[C@@H](OC(C)=O)[C@H](OC(C)=O)[C@H]1OC(C)=O)OC | -1.19 |
| CO[C@@H]1COC(=O)[C@H](CCSC)NC(=O)CC=C[C@@H](C)COC(=O)CCC[C@H]1C | -0.688 |
| CCCNC(=O)OC[C@H]1O[C@H](CCON=C(C)CCC(=O)OC[C@H]2O[C@H](c3ccccc3)C=C[C@@H]2Oc2ccc(OC)cc2)C=C[C@@H]1Oc1ccc(OC)cc1 | 0.000229 |
| CCN1C(=O)[C@@H]2[C@H]3C(=CC[C@@H]2C1=O)C1(OCCCO1)[C@H]1O[C@H]1[C@H]3O | -5.63 |
| O=C1[C@H]2[C@H]3[C@H](O)[C@H](O)CC(=NOC[C@@H](O)COCc4ccco4)[C@H]3CC[C@H]2C(=O)N1Cc1ccccc1 | -0.161 |
| CO[C@H]1COC(=O)[C@@H](C)COC(=O)[C@H](C)NC(=O)CC=C[C@H]1C | 0.118 |
| C[C@H]1COC(=O)[C@@H]2CCCN2C(=O)[C@@H](C)COC(=O)[C@H](Cc2ccccc2)NC1=O | -0.906 |
| COC(=O)CC=C[C@@H](C)[C@H](OCc1cccc(-c2ccccc2)c1)C1CCCCC1 | 0.57 |
| C=CC[C@@H]1C=C[C@H](ON=C(C)CCC(=O)OC[C@H]2O[C@H](C#Cc3ccccc3)C=C[C@@H]2Oc2ccc(C)cc2)[C@@H](CO)O1 | -0.311 |
| CON=C[C@@H](NS(=O)(=O)c1ccc(C)cc1)[C@H](C)C=CCC(=O)OC | -0.95 |
| CO[C@@H]1COC(=O)CC=C[C@H](C)[C@H](OC)COC(=O)[C@H](C)NC(=O)CC=C[C@H]1C | -0.878 |
| CC(CCC(=O)OC[C@H]1O[C@H](C#Cc2ccccc2)C=C[C@@H]1Oc1ccc(C)cc1)=NO[C@H](C)c1cn([C@H](CO)Cc2ccccc2)nn1 | -1.08 |
| CCOC(=O)[C@H](Cc1ccccc1)NC(=O)CCC1CC(OC(=O)NCc2cccc3ccccc23)CC2(CCCC(COC(=O)NCC(c3ccccc3)c3ccccc3)O2)O1 (stereo partly specified) | -0.151 |
| CC(C)=CCCC(C)=CCON=C1C[C@@H](O)[C@@H](O)[C@@H]2[C@@H]3C(=O)N(C[C@@H]4CCCO4)C(=O)[C@@H]3CC[C@H]12 | -0.528 |
| COC(=O)[C@H]1O[C@@H](c2c(OC)c(OC)c(C)c(OC)c2OC)[C@H](C)[C@@H](O)[C@H]1C | 0.61 |
| COc1ccc(O[C@H]2C=C[C@@H](c3ccccc3)O[C@@H]2COC(=O)CCC(C)=NOC[C@@H](O)[C@H]2O[C@@H]3OC(C)(C)O[C@@H]3[C@H]2O)cc1 | 0.157 |
| CCOC(=O)[C@H](CC(C)C)NC(=O)CCC1CC(OC(=O)NCCc2ccc(F)cc2)CC2(CCCC(COC(=O)NCC3CCCCC3)O2)O1 (stereo partly specified) | -0.293 |

| Structure (SMILES) | z-score |
| --- | --- |
| CC(C)=CCCC(C)=CCON=C1C[C@@H](O)[C@@H](O)[C@@H]2[C@@H]3C(=O)N(C4CCCCC4)C(=O)[C@@H]3CC[C@@H]12 | -1.22 |
| COC(=O)CC=C[C@@H](C)[C@@H](C=NOC[C@H]1O[C@H](c2ccccc2)C=C[C@@H]1Oc1ccc(OC)cc1)NS(=O)(=O)c1ccc(C)cc1 | -1.06 |
| CCc1cc2c(nc1CC)CCN(CCC(C)=NO[C@H](C)c1cn([C@@H]3COC[C@H]3O)nn1)C2 | 0.367 |
| CCOC(=O)NN=C1C[C@@H](O)[C@@H](O)[C@@H]2[C@@H]3C(=O)N(Cc4ccc5c(c4)OCO5)C(=O)[C@@H]3CC[C@H]12 | -0.754 |
| CO[C@H]1COC(=O)CC=C[C@H](C)[C@@H](OC)COC(=O)[C@@H](C)NC(=O)CC=C[C@@H]1C | -1.76 |
| CO[C@@H]1COC(=O)CC=C[C@@H](C)[C@@H]2C=C[C@H](O)[C@@H](COC(=O)CC=C[C@H]1C)O2 | 0.967 |
| CCOC(=O)[C@H](CC(C)C)NC(=O)CCC1CC(OC(=O)NCCc2ccc(F)cc2)CC2(CCCC(COC(=O)NCCc3ccccc3OC)O2)O1 (stereo partly specified) | 0.293 |
| CCCNC(=O)OC[C@H]1O[C@H](CCON=C(C)CCN2CCCc3nc(C)c(C)cc32)C=C[C@@H]1Oc1ccc(OC)cc1 | -1.09 |
| CCC(=O)[C@@]1(O)C(=O)N2C(=C3C(=O)OCC[C@@H]31)N(Cc1ccccc1)C(C)=C(C(=O)OC)[C@H]2c1ccccc1 | -0.0375 |
| CC(C)(C)N1C(=O)[C@H]2[C@H]3[C@H](O)C=CC(=O)[C@@H]3CC[C@H]2C1=O | -0.211 |
| CC(CCN1CCCc2nc(C)c(C)cc21)=NO[C@@H](C)c1cc(-c2c(C)cc(C)cc2C)no1 | -0.127 |
| C[C@H](ON=C1[C@H]2CCn3c(=O)n(-c4ccccc4)c(=O)n3[C@H]2[C@H](O)[C@@H]2O[C@H]12)c1cn([C@H](CO)Cc2ccccc2)nn1 | -1 |
| CCN1C(=O)[C@H]2[C@H]3[C@H](O)[C@H](O)CC(=O)[C@H]3CC[C@H]2C1=O | -0.386 |
| C#CCCCON=C1C[C@@H](O)[C@@H](O)[C@@H]2[C@@H]3C(=O)N(c4ccc(F)cc4F)C(=O)[C@@H]3CC[C@H]12 | -0.229 |
| O=C(NN=C1C[C@@H](O)[C@@H](O)[C@@H]2[C@@H]3C(=O)N(C4CCCCC4)C(=O)[C@@H]3CC[C@@H]12)OCc1ccccc1 | -0.247 |
| CC(CCN1CCCCc2nc(C)c(C)cc21)=NOC[C@@H](O)COCc1ccco1 | -1.47 |
| C=CC1=C[C@H](O)[C@@H]2O[C@@H]2C12OCCCO2 | -0.729 |
| CON=C1[C@H]2CCn3c(=O)n(-c4ccccc4)c(=O)n3[C@H]2[C@H](O)[C@@H]2O[C@H]12 | 1.86 |
